The source of these data is PubChem BioAssay.

Results filed as inconclusive are left out. Calls of active or inactive are those of the source.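 How the source made its calls, unless noted: active means inhibition above 54%, about 3 SD of non-fluorescent compounds; inactive means the rest.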

Assay [1] can be described thus: yeast TOR pathway RPL19A-GFP modulators, primary screen, cell-based, S. cerevisiae, multiplex flow cytometry (AID 1862; in the data active means percent of DMSO control GFP below about 86%;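 further: lower values mimic rapamycin by blocking the RPL19A rise seen in DMSO cells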). The note with it: S. cerevisiae RPL19A-GFP strain, flow cytometry fluorescence, 3 h; at 10 µM; stronger effect = lower value. On the technique in general: A flow cytometer gives signals particle by particle.
Assay [2] can be described thus: modulators of MEP2-GFP levels in yeast, primary screen, S. cerevisiae, multiplex flow cytometry (AID 1867;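 active means GFP response, as percent of the DMSO control, above the screen-wide mean plus 3 SD, about 139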;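 further: median GFP channel fluorescence of barcode-gated MEP2-GFP cells measured by flow cytometry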). The note with it: S. cerevisiae MEP2-GFP strain, 3 h, at 10 µM, stronger effect = higher value, 100% means same as DMSO wells.
The nature of assay [3]: modulators of CIT2-GFP expression in yeast, primary screen, S. cerevisiae, GFP fusion, multiplex flow cytometry (AID 1870;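 active means percent response above a set limit, the screen-wide mean plus 3 SD, cut at about 130% in these data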;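 further: barcoded CIT2-GFP strain pooled with four other GFP strains with rapamycin as positive control; median GFP fluorescence per well over plate mean of DMSO wells so 100% = DMSO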). The note with it: 3 h, at 10 µM, stronger effect = higher value.
Assay [4] in a line: modulators of LAP4-GFP expression in yeast, primary screen, S. cerevisiae, multiplex flow cytometry (AID 1873;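 active means GFP signal, as percent of the solvent control, above the screen mean plus 3 SD, about 149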). The note with it: 3 h, at 10 µM, stronger effect = higher value.
Assay [5] in a line: modulators of AGP1-GFP expression in yeast TOR pathway, primary screen, cell-based, multiplex flow cytometry, S. cerevisiae (AID 1887;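 active means GFP signal above the screen-wide mean plus 3 SD, that is over about 124.5% of the solvent control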;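 further: AGP1-GFP fusion strain of S. cerevisiae within a five-strain barcoded multiplex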). The note with it: 3 h, at 10 µM, stronger effect = higher value.
Assay [6] is described as follows: inhibitors of CD8+ T cell-vesicle binding, pilot screen, LFA-1/ICAM-1 modulator project, MLPCN validation set, flow cytometry (AID 2523;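 active means response below a set limit, under 55% cells CD8-positive and vesicle-bound, and CD8 cells' 90th-percentile brightness under 279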;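 on vesicle binding response: mean PE anti-B7-1 fluorescence of CD8+ cells relative to row control; 100% = QL9-loaded vesicles with DMSO vehicle in the same plate row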). The note with it: 2C mouse CD8+ T cells, at 7 µM, stronger effect = lower value; double positive events: measured here: CD8+/vesicle+ event percentage.
In assay [7] the target is Integrin beta-1 (Homo sapiens) + Integrin alpha-4 (Homo sapiens) (UniProt P13612+P05556). The assay is described as follows: inhibition of HUTS-21 binding to VLA-4, pilot screen, VLA-4 allosteric modulator project, U937 cells, HUTS-21 mAb, flow cytometry, validation set (AID 2674;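 active means inhibition above 50%, about 3 SD of the validation set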;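 further: antibody binding induced by the VLA-4 ligand LDV present at three times its Kd; 0% = LDV ligand with antibody and no compound and 100% = antibody without LDV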). The note with it: HUTS-21 LIBS mAb binding, at 6.7 µM, stronger effect = higher value, binding induced by LDV ligand.

Assay [8] in a line: superoxide lowering in aged yeast cells, pilot screen, validation compound set (AID 2706;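 active means superoxide response below 65% of plate, a cut near 3 SD across the whole screen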;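 further: yeast exposed to compound for one week at 30 degrees C before staining; 100% = mean of all compound wells on the same plate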). The note with it: S. cerevisiae aging, superoxide DHE fluorescence; at 10 µM; stronger effect = lower value.
The target of assay [9] is Beta-adrenergic receptor kinase 1 (Homo sapiens) (UniProt P25098). The assay is described as follows: GRK2 binders displacing RNA aptamer, biochemical, validation, human GRK2, bead flow cytometry (AID 488806;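 active means aptamer binding inhibition above 30%, about 3 SD of noise from non-fluorescent compounds; inactive means inhibition at or below 30%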). The note with it: bead-bound GRK2, FAM-aptamer displacement, at 10 µM, stronger effect = higher value.
For assay [10], the target named is Beta-2 adrenergic receptor (Homo sapiens) (UniProt P07550). The assay is described as follows: beta2AR agonists driving receptor internalization, pilot screen, cell-based, FAP fluorogen, flow cytometry, validation set (AID 504459;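 active means percent response above 42, roughly 3 SD of non-fluorescent test compounds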;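 further: agonist-driven loss of surface beta2AR via internalization measured by FAP dye flow cytometry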). The note with it: Am2.2-beta2AR cells, FAP surface receptor flow cytometry; at 10 µM; stronger effect = higher value.
In assay [11] the target is AP-2 complex subunit beta (Homo sapiens) (UniProt P63010). Kind of assay: inhibitors of arrestin peptide binding to AP2, pilot screen, biochemical, validation set, GST-AP2 beads, flow cytometry (AID 504541).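 Further: AP2 carries R879A mutation and is captured from E. coli lysate; bead-bound FITC arrestin peptide fluorescence measuring arrestin peptide binding to AP2; 0% = DMSO wells and 100% = excess unlabeled arrestin peptide control.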 The note with it: FITC arrestin peptide, at 10 µM, stronger effect = higher value, AP2 beta2 appendage fragment, R879A mutant.
Assay [12] can be described thus: yeast V-ATPase proton transport modulators, S. cerevisiae, pHLuorin, HTS validation (AID 504600; in the data active means response above about 15%;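 further: plate controls were DMSO for no effect and reference compound for full effect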). The note with it: S. cerevisiae pHLuorin cytosolic pH, at 10 µM, stronger effect = higher value.
The subject of assay [13] is anti-desmoglein-3 scFv antibody binding to human DSG3. The assay is described as follows: inhibitors of anti-DSG3 scFv binding to DSG3, pilot screen, biochemical, validation compound set, bead-based, flow cytometry (AID 588368;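 active means binding below the plate cutoff, the plate median minus 3 SD, with a reading above zero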;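 further: signal is the median channel fluorescence of bead-bound GFP antibody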). The note with it: Protein G beads, DSG3-Fc, scFv-GFP binding, at 10 µM, stronger effect = lower value.
Assay [14] can be described thus: inhibitors of fungal efflux pumps CDR1, CDR2, MDR1, pilot screen, validation compound set, multiplex, phenotypic (AID 588506;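 active means efflux inhibition above 0.42, the validation set average plus 4 SD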;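 further: Nile Red retained in cells so higher fluorescence means more efflux inhibition; 0 = negative control wells and 1 = enniatin B 25 µM full block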). The note with it: S. cerevisiae pump-expressing triplex, Nile Red efflux flow cytometry; at 10 µM; stronger effect = higher value; the pumps come from Candida albicans.
For assay [15], the target named is ATP-binding cassette sub-family B member 6 (Homo sapiens) (UniProt Q9NP58). The assay is described as follows: ABCB6 transporter inhibitors, pilot screen, K562-ABCB6 cells, flow cytometry, validation set (AID 588550;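 active means inhibition above the screen-wide mean plus 3 SD, about 51%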;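 further: 0% = DMSO wells and 100% = benzethonium chloride 70 µM positive control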). The note with it: K562-ABCB6 porphyrin accumulation, 1 h, at 10 µM, stronger effect = higher value.
Assay [16] in a line: promoters of myeloid differentiation in arrested cells, primary screen, cell-based, GFP/MAC1 double positive, flow cytometry, validation set (AID 588685;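 active means differentiation response of at least 50%, scaled between solvent and reference control, from cells with both markers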;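 further: compound exposure lasts four days before antibody staining and flow analysis; 0% = DMSO wells and 100% = 5 µM fulvestrant positive control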). The note with it: ER-HoxA9 marrow cells, stronger effect = higher value, normalized: vehicle 0, fulvestrant 100.

As usually defined, the inhibition is the relative decrease from the control value, in per cent.

Sequence of ATP-binding cassette sub-family B member 6 (Homo sapiens) (Q9NP58 whole entry, looked up): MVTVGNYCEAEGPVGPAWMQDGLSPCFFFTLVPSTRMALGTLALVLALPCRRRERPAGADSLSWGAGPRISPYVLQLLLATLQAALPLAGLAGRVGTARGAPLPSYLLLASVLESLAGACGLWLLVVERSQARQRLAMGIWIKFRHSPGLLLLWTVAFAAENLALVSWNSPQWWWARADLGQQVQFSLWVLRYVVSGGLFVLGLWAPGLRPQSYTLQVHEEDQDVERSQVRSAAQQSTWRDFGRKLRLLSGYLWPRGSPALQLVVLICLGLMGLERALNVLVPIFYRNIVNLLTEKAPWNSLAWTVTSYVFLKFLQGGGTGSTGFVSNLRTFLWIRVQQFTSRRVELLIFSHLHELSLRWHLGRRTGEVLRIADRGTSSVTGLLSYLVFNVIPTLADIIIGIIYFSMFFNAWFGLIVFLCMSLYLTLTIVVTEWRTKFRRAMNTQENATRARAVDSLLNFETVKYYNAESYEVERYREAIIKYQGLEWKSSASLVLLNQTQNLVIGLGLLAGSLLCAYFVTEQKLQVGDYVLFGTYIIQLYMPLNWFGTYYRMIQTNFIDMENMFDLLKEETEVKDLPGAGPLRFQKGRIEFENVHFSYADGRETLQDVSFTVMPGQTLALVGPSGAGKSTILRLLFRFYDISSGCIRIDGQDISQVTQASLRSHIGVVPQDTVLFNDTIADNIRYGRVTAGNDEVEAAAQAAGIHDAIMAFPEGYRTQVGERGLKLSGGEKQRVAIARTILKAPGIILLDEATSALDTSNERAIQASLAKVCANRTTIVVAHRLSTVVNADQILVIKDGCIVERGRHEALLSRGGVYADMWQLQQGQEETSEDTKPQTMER
Sequence of Integrin beta-1 (Homo sapiens) + Integrin alpha-4 (Homo sapiens) (P05556 whole entry, looked up): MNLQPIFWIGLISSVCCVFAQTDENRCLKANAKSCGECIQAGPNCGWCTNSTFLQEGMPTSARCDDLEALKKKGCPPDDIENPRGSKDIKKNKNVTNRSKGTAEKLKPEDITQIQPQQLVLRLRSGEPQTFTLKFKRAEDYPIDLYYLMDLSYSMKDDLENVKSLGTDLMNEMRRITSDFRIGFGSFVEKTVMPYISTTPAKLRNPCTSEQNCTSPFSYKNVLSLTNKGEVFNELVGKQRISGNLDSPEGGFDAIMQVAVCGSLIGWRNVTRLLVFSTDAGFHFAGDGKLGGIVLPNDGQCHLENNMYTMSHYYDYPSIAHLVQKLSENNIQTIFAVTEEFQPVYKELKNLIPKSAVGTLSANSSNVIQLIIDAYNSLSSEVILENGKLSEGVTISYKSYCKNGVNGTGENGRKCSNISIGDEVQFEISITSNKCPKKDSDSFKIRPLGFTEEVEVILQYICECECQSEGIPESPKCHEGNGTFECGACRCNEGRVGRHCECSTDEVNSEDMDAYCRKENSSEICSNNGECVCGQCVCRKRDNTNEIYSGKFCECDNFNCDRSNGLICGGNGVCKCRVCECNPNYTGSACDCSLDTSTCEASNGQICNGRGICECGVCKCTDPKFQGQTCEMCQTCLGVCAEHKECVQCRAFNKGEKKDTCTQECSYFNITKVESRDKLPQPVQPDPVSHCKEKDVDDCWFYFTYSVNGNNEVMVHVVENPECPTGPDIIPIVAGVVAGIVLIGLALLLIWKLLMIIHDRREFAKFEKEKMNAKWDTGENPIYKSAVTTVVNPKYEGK
Sequence of Integrin beta-1 (Homo sapiens) + Integrin alpha-4 (Homo sapiens) (P13612 whole entry, looked up): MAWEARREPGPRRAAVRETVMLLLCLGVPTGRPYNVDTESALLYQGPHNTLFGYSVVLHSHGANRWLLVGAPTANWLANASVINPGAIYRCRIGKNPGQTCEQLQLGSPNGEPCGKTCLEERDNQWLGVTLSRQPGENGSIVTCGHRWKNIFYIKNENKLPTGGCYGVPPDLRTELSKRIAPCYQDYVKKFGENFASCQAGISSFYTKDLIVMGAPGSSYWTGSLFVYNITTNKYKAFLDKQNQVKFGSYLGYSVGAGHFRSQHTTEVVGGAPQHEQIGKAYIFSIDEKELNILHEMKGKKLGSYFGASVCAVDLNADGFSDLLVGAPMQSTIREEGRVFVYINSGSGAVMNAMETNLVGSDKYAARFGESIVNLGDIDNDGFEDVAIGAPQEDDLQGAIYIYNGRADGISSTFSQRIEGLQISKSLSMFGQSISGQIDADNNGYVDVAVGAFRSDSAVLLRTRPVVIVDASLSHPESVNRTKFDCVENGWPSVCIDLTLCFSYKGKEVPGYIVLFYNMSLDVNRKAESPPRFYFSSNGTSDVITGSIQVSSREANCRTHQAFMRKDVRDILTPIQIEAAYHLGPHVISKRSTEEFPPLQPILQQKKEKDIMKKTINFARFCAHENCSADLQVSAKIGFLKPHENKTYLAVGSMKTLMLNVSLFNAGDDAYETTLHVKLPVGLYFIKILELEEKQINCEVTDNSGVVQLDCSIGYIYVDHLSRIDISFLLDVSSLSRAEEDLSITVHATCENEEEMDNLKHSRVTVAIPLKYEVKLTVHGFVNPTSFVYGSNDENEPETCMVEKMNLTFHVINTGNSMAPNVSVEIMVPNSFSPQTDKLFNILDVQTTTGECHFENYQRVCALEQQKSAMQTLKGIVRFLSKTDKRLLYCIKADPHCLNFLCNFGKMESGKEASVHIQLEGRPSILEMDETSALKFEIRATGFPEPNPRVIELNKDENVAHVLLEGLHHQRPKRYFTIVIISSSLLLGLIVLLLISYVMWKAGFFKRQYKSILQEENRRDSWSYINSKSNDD
Sequence of Beta-2 adrenergic receptor (Homo sapiens) (P07550 whole entry, looked up): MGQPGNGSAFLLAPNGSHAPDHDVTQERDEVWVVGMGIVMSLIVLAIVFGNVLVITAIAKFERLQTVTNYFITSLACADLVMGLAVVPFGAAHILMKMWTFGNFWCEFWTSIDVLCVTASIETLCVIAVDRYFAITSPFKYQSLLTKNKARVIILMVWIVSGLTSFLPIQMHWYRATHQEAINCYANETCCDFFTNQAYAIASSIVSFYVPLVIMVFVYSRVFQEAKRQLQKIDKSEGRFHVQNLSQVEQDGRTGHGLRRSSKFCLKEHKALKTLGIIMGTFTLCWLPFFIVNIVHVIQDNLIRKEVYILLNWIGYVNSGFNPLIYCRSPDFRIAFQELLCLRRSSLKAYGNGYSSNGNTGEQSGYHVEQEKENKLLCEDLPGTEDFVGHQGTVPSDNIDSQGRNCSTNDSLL
Sequence of Beta-adrenergic receptor kinase 1 (Homo sapiens) (P25098 whole entry, looked up): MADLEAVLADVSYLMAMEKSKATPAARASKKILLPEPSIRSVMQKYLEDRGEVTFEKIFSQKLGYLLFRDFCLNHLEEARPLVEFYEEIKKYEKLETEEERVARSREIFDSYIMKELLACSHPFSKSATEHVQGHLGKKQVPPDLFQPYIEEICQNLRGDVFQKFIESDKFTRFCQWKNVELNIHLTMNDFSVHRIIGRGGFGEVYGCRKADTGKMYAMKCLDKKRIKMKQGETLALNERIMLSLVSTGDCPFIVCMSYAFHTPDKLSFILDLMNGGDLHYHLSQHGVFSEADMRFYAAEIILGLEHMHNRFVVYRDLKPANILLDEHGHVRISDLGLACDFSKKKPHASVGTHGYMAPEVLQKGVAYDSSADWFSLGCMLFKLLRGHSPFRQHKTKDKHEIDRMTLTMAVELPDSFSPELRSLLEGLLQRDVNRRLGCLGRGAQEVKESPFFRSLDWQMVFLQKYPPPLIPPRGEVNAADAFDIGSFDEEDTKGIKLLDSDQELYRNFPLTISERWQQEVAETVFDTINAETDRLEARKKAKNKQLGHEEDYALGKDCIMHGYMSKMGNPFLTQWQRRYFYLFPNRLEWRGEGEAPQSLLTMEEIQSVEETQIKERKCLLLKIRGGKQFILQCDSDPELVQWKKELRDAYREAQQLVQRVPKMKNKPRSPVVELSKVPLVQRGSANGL
Sequence of AP-2 complex subunit beta (Homo sapiens) (P63010 whole entry, looked up, the tested form may be a part, one chain of several): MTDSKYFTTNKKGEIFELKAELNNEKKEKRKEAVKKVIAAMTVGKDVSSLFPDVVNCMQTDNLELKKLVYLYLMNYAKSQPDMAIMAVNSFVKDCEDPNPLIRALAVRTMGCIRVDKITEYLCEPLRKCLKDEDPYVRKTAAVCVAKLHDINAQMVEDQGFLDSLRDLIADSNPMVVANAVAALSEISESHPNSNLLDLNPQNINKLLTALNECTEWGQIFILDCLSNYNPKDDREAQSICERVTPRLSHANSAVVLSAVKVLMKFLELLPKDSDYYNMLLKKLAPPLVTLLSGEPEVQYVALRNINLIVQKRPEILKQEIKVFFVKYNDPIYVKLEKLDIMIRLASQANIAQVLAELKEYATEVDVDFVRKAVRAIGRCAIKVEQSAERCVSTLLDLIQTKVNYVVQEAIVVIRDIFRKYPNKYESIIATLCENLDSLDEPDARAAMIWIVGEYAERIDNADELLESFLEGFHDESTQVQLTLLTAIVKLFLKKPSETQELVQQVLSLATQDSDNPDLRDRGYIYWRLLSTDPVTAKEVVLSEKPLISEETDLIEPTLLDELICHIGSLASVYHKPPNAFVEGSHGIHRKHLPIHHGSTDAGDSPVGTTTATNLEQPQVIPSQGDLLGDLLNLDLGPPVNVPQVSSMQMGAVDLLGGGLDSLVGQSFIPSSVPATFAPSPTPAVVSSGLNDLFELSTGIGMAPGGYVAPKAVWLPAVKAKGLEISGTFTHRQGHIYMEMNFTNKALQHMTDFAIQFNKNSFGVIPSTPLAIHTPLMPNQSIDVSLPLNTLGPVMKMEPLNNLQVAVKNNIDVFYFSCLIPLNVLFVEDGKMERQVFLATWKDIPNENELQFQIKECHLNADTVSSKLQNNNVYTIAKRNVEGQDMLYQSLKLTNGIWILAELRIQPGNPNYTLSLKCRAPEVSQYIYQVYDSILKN

For `COc1cccc(=O)c2c(C)n(CC(=O)c3ccccc3)c(C)c12`, the percent of DMSO control GFP in [1] is 100% (inactive). The GFP response vs DMSO is 102% (inactive) in assay [2] and 113% (inactive) in assay [4]. Also, the percent response of DMSO control in assay [3] is 95.1% (inactive). Further, in assay [5], the GFP response, % of DMSO was 113% (inactive). This molecule came in with a double positive events in assay [6] of 58.2%. In addition, the vesicle binding response in [6] is 203% (inactive). The inhibition in [7] was -72.7% (inactive); in assay [11], -9.87% (inactive); in assay [15], -32% (inactive). Also, the superoxide response (% of plate) in [8] is 96.3% (inactive). The aptamer binding inhibition in assay [9] was -1% (inactive). Besides, the values for the response in assay [10] and in assay [12] were -13.2% (inactive) and 2.5% (inactive), respectively. The binding (% of control) in [13] is 98.8% (inactive). Also, the efflux inhibition (fraction of control) in [14] is 0.33 (inactive). Also, the differentiation response in assay [16] is -2.03% (inactive).
As to `CN(C)CCOC(c1ccccc1)c1ccccc1`, in assay [1], the percent of DMSO control GFP was 94.4% (inactive). Further, the values for the GFP response vs DMSO in assay [2] and in assay [4] were 123% (inactive) and 87.5% (inactive), respectively. Also, the percent response of DMSO control in assay [3] was 115% (inactive). Besides, in [5], the GFP response, % of DMSO was 89.4% (inactive). This molecule also displayed a double positive events in [6] of 43.1%. In assay [6], the vesicle binding response is 107% (inactive). The results for the inhibition in assay [7], in assay [11] and in [15] were 1.61% (inactive), 29.6% (inactive) and 2% (inactive), respectively. The superoxide response (% of plate) in assay [8] is 96.7% (inactive). The aptamer binding inhibition in [9] is -1% (inactive). The response was -13.1% (inactive) in [10] and -7.12% (inactive) in assay [12]. Besides, in assay [13], the binding (% of control) was 98% (inactive). Further, the efflux inhibition (fraction of control) in [14] was 0.52 (active). Besides, in assay [16], the differentiation response was 1.64% (inactive).
Turning to `O=C(COc1ccc2ccc(=O)oc2c1)c1ccccc1`, the percent of DMSO control GFP in assay [1] was 91.1% (inactive). Besides, the GFP response vs DMSO is 130% (inactive) in [2] and 85.3% (inactive) in [4]. Also, in assay [3], the percent response of DMSO control is 102% (inactive). The GFP response, % of DMSO in assay [5] is 88.4% (inactive). The double positive events in assay [6] was 59.9%. For the same molecule, the vesicle binding response in [6] is 132% (inactive). Further, the inhibition in assay [7] is -8.09% (inactive); in assay [11] it was 14.3% (inactive); in assay [15], -10% (inactive). Moreover, in assay [8], the superoxide response (% of plate) is 98.8% (inactive). Moreover, the aptamer binding inhibition in assay [9] was 1% (inactive). The results for the response in assay [10] and in [12] were -4.3% (inactive) and -1.1% (inactive), respectively. The binding (% of control) in assay [13] is 97.6% (inactive). For the same molecule, in assay [14], the efflux inhibition (fraction of control) is 0.19 (inactive). In addition, the differentiation response in assay [16] is -0.82% (inactive).
As to `CCOc1ccc2oc(-c3ccccc3)c(C(=O)O)c2c1`, the percent of DMSO control GFP in assay [1] is 97.8% (inactive). The values for the GFP response vs DMSO in assay [2] and in assay [4] were 108% (inactive) and 110% (inactive), respectively. Besides, the percent response of DMSO control in assay [3] was 100% (inactive). For the same molecule, the GFP response, % of DMSO in assay [5] was 105% (inactive). In assay [6], the double positive events turned out to be 65.1%. Besides, the vesicle binding response in [6] is 204% (inactive). The inhibition in [7] is 5.69% (inactive); in assay [11] it was 7.05% (inactive); in [15], 9% (inactive). For the same molecule, in [8], the superoxide response (% of plate) was 102% (inactive). For the same molecule, the aptamer binding inhibition in [9] was 6% (inactive). Also, the response in assay [10] is -17.2% (inactive); in assay [12] it was 1.4% (inactive). Further, the binding (% of control) in assay [13] was 101% (inactive). Also, in assay [14], the efflux inhibition (fraction of control) was -0.04 (inactive). For the same molecule, the differentiation response in assay [16] is 1.91% (inactive).
